# DT40 TDP1 CPT: DT40-hTDP1 cell growth loss with CPT | chicken DT40 Tdp1-/-;hTDP1 cells + 20 nM CPT, ATP luminescence, 48 h | Potency, µM (top dose mostly 46.2 µM), actives largely listed as inhibitors | actives 12% (n = 420,000); further: nearly all actives have a fitted effect of over 55% in size
#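 Chicken DT40 Tdp1-/- cells complemented with human TDP1, 400 cells/well, exposed to compounds plus 20 nM camptothecin for at least 48 h at 37 C; viability read as ATP content by CellTiter-Glo luminescence.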
# VDR inh: blocks the human vitamin D receptor. AID 504847. VDR-SRC2-3 peptide fluorescence polarization, 2 h. P11473. Potency, µM, usual class: inhibitors. actives 0.93% (n = 400,000)
# Target sequence (P11473 whole entry, looked up): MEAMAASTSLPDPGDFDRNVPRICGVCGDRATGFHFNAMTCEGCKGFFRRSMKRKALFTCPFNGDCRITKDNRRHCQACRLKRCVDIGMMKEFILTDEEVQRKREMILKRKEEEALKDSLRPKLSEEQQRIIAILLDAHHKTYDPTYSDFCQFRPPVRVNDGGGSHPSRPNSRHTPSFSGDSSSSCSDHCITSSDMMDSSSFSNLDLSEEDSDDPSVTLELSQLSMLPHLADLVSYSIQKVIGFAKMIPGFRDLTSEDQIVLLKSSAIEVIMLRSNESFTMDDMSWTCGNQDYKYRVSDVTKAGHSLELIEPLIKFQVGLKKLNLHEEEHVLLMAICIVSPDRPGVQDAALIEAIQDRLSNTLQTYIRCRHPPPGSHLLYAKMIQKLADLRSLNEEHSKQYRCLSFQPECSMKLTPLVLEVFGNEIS
#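 Fluorescence polarization assay of small-molecule disruption of VDR binding to coregulator peptide SRC2-3. Compounds and controls pin-transferred, then read after 2 h incubation at ambient room temperature.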
# TDP1 inh: blocks human tyrosyl-DNA phosphodiesterase 1. Potency, µM (highest dose often 130 µM), hits mostly inhibitors. Q9NUW8. actives 0.28% (n = 350,000). recombinant TDP1, AlphaScreen DNA substrate cleavage; further: nearly all actives have a fitted effect of over 40% in size
#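 Here, a 5' biotin and 3' phosphotyrosine-FITC DNA oligonucleotide reports Tdp1 activity: intact substrate bridges AlphaScreen beads, while cleavage leaves a 3' phosphate and drops signal. All incubations at room temperature.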
# DT40 TDP1 no CPT: qHTS for Inhibitors of human tyrosyl-DNA phosphodiesterase 1 (TDP1): qHTS in cells in absence of CPT. actives 15% (n = 420,000). DT40 Tdp1-/- hTDP1 cells, no CPT, ATP luminescence, 48 h. Potency, µM (titrated, usually from 46.2 µM), usual class: inhibitors; further: nearly all actives have a fitted effect of over 55% in size
#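 Chicken DT40 Tdp1-/- cells stably complemented with human TDP1 were seeded at 400 cells/well with DMSO in place of 20 nM camptothecin. After compound pinning, cells grew at least 48 hr at 37 °C; viability read by CellTiter-Glo luminescence.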
# GCN5L2 inh: blocks human GCN5L2 histone acetyltransferase; Potency, µM (doses to about 58.9 µM), hits mostly inhibitors; GCN5L2 HAT assay, ThioGlo1 CoA-SH fluorescence; Q92830; AID 504327; actives 0.21% (n = 390,000)
#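 Fluorescence readout, Ex340nm/Em540nm: ThioGlo1 (50uM final) reacts with free CoA thiol released as 20nM GCN5L2 acetylates H3(1-25) peptide (75uM) using acetyl-CoA (70uM). Compound and enzyme sat 15 min beforehand; 20 min room-temperature reaction.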
# PLK1 PBD inh: blocks phosphopeptide binding to human PLK1 polo-box domain. Potency, µM, most hits filed as inhibitors. P53350. actives 2.8% (n = 360,000). Plk1 PBD binding of FITC phosphopeptide, fluorescence polarization; further: series mostly up to about 57 µM; nearly all actives have a fitted effect of over 65% in size
# Numbers stand for hits; n = inactive; u = inconclusive; x = no result given; ! = not active in a repeat; [ ] = another dose, or the depositor's remark. Most compounds without a hit are left out; they make up all but 18% or so of the library. The call rests on the fitted dose curve; in most records, active means well fitted curve in the direction sought with a large enough effect; inconclusive means small, poorly fitted or top-dose-only effect, or another doubt; inactive means no such curve, though single readings can be large; an effect the other way counts as inactive or inconclusive.
SMILES,DT40 TDP1 CPT,VDR inh,TDP1 inh,DT40 TDP1 no CPT,GCN5L2 inh,PLK1 PBD inh
Cc1ccccc1NC(=S)Nc1ccc(Br)cc1,n,u,n,n,n,n
Cc1ccc(Nc2[nH]c(=O)c3ccccc3c2C(=O)c2ccccc2)cc1,n,n,x,n,x,n
Cc1ccc([C@H]2N[C@]3(CCCN(Cc4ccccc4)C3=O)[C@H]3C(=O)N(C)C(=O)[C@@H]23)cc1,n,x,x,u,x,n
Cc1cccc(N2CCN(C(=O)c3ccc4c(Cl)c5c(nc4c3)CCCC5)CC2C)c1 (stereo not given),n,n,n,u,n,x
Cc1ccsc1C(=O)N1CC(=O)Nc2ccccc21,u,n,n,23.1µM,n,n
COCC(=O)N1CCCC(C(=O)c2ccc(Oc3ccccc3)cc2)C1 (stereo not given),u,n,n,8.2µM,n,n
c1ccc(Cn2nnnc2CN2CCN(Cc3ccc4c(c3)OCO4)CC2)cc1,21µM,n,n,u,n,n
COc1ccc2c(c1)CCc1c(C(=O)Nc3c(C)nn(Cc4ccc(C)cc4)c3C)noc1-2,10.3µM,n,n,9.2µM,n,x
COc1ccccc1NC(=O)COC(=O)c1c(C)nn(-c2ccccc2)c1C,18.4µM,n,n,18.4µM,n,n
COc1ccc(Cn2nnnc2C(c2ccccc2)N2CCN(c3ccccc3)CC2)cc1 (stereo not given),u,n,x,u,x,x
Cc1ccc(-c2nc(Nc3ccc(N4CCOCC4)cc3)c3ccccc3n2)cc1,u,n,x,23µM,n,n
O=S(=O)(c1ccc(NC(=S)NN=Cc2ccccc2O)cc1)N1CCCCC1,4.6µM,n,x,5.8µM,x,n
NC1=NC(=O)/C(=C\c2ccc(-c3ccccc3[N+](=O)[O-])o2)S1,11µM,x,x,u,x,x
NS(=O)(=O)c1cccc2c1c([N+](=O)[O-])cc1nc(O)c(O)nc12,n,40µM!,n,n,n,n
CC(C)CC(O)C(=O)Nc1cc(C(F)(F)F)ccc1Cl (stereo not given),x,x,n,x,x,x
Cc1[nH]c2ccccc2c1C(=O)C(=O)NC1CC(=O)N(c2ccc(F)cc2)C1 (stereo not given),n,n,n[0.505 µM],n,n,n
Cc1ccc(-c2nc(C)c(CCNC(=O)C(=O)Nc3ccc4c(c3)OCCO4)s2)cc1,x,n,n,x,n,x
CCOC(=O)c1ccc(NC(=O)c2cn(-c3ccccc3)nc2-c2ccc(OC)c(OC)c2)cc1,u,n,n[12.3 µM],u,n,x
O=c1c2ccccc2c(C=Nc2ccc(Cl)cn2)c(O)n1-c1cc(Cl)ccc1N1CCOCC1,u,n,n,1.5µM,n,n
Cn1c(CNC(=O)CCNC(=O)c2ccc(F)c(F)c2)cc(=O)n(C)c1=O,n,n,n,n,n,n
O=C(CCl)Nc1cccc2ncccc12,8.2µM,n,n,9.2µM,n,n
O=c1oc2ccccc2c(NCc2cccc(F)c2)c1[N+](=O)[O-],n,n,n,n,n,n
Fc1ccc2nc(Nc3nc4cc5c(cc4s3)OCCO5)sc2c1,16µM,n,n,u,n,n
CNC(=O)CSc1cn(CC(=O)N2CCCCCC2)c2ccccc12,n,n,n,n,n,x
Cn1c(=O)c([N+](=O)[O-])c(-n2cnc3ccccc32)c2ccccc21,u,20µM,x,21µM,n,n
SMILES,DT40 TDP1 CPT,VDR inh,TDP1 inh,DT40 TDP1 no CPT,GCN5L2 inh,PLK1 PBD inh
Cc1ccc(-c2csc(=Nc3cccnc3)n2CCCn2ccnc2)cc1C,16µM,n,n,12µM,n,n
COC(=O)C1(CO)NC(c2cccs2)C2C(=O)N(c3ccccc3)C(=O)C21 (stereo not given),n,n,n,n,n,27µM
Cc1nc(-c2ccc(F)cc2)sc1CCNC(=O)c1ccc(OC(C)C)cc1,u,n,n,u,n,x
COCCNC(=O)C(c1ccc(F)cc1)N(Cc1cccs1)C(=O)CCC(=O)Nc1ccccn1 (stereo not given),n,n,x,n,n,n
Cc1ccc(NC(=O)COc2ccccc2C(N)=O)cc1S(=O)(=O)N1CCCCCC1,4.11µM,n,n,3.66µM,n,n
COc1ccccc1CCNC(=O)c1c(N)[nH]c(C(=O)c2ccccc2)c1-c1ccc(Br)cc1,u,x,x,u,x,n
O=C(Nc1ccc(Oc2ccccc2)cc1)c1csc([C@H]2C[C@H](O)[C@@H](CO)O2)n1,16µM,x,x,10µM,x,n
COc1ccc(/C=C\C(=O)NCC(=O)N/N=C/c2cccc(OC)c2O)cc1,5.8µM,n,n,2.6µM,n,n
O=C(c1ccc(S(=O)(=O)Nc2ccccc2)cc1)N1CCCC(C(F)(F)F)C1 (stereo not given),u,n,n,u,n,n
COc1ccc(-c2nn(-c3ccccc3)cc2C(=O)NC2CCCCC2C)cc1 (stereo not given),n,n,n[0.505 µM],u,n,n
CC(C)=CCC1C(=O)N(c2ccccc2)N(c2ccccc2)C1=O,3.76µM,25.1µM,n,3.76µM,n,x
COc1ccc(-n2nc(C(=O)Nc3ccc(Br)cc3C)c3c4ccccc4n(C)c3c2=O)cc1,n,n,n,n,n,x
CC(C)(C)c1ccc(C(=O)N2CCC(C(=O)c3ccccc3)CC2)cc1,18µM,n,x,21µM,n,n
CC(=O)c1cccc(-c2ccnc3c2CC(C(=O)Nc2cccc(C(F)(F)F)c2)O3)c1 (stereo not given),26µM,x,x,13µM,x,n
COc1cc(F)c(S(=O)(=O)N2CCN(S(=O)(=O)c3ccco3)CC2)c(F)c1,x,x,n,x,x,x
O=C(CSc1nnc(-c2ccc(O)cc2)o1)NNC(=O)c1ccncc1,n,n,x,n,n,n
OCc1nn2c(c1Br)NC(c1ccccc1)CC2C(F)(F)F (stereo not given),u,u,n,u,n,7.5µM
CCC(C)(C)NC(=O)CN(Cc1ccco1)C(=O)CCC(=O)Nc1nccs1,n,u,n[0.0935 µM],n,n,n
C=C(C)C(=O)OCC(C)O (stereo not given),x,x,n,x,x,x
Cc1ccc(NC2CCCN(C(=O)CSc3ccncc3)C2)cc1C (stereo not given),n,n,n,u,n,n
COc1cc(C(=O)N2CCc3c([nH]c4ccccc34)C2c2ccccc2)cc(OC)c1OC (stereo not given),7.3µM,n,n,6.5µM,n,x
O=C(NCc1ccccc1Cl)c1cc(C(=O)C2CC2)c[nH]1,u,n,n,n,n,n
